Measurements from PubChem BioAssay (NCATS).
Values joined by “and” are separate entries in the source; they are usually repeats but may differ in a detail not shown here. Equal entries are not always repeated. Records with an inconclusive call do not appear. Some compounds were tested as several samples or in several runs, with calls that do not always agree. Active and inactive are the calls of the source. Calls follow the shape of the dose curve; as a rule, active = well fitted inhibition curve with a large enough effect; inconclusive = small, poorly fitted or top-dose-only effect; inactive = flat fitted curve, though single readings scatter.

What was measured:
[1] = tested on: CRL-7250; test: Cytotoxic Profiling of Annotated Libraries Using Quantitative High-Throughput Screening (AID 1296008); settings: Five cell lines viability, CellTiter-Glo ATP luminescence, 48-72 h; max response: active compounds read low; also: potency is read from the fitted curve at half-maximal effect; as to max response: % is scaled to controls: 0 for no effect and ±100 for the full control effect
Method in brief: (§1)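 Compounds were pin-transferred onto cells and incubated 48 or 72 hr at 37 degree Celsius, 95% humidity. CellTiter-Glo was added, plates sat 10 min at room temperature, then ATP-coupled luminescence was imaged as the viability read-out.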

[2] = tested on: HEK293; test: as above; settings: Five cell lines viability, CellTiter-Glo ATP luminescence, 48-72 h; max response: active compounds read low
Method in brief: as §1

[3] = tested on: HaCat; test: as above; settings: Five cell lines viability, CellTiter-Glo ATP luminescence, 48-72 h; max response: active compounds read low
Method in brief: as §1

[4] = tested on: KB-3-1; test: as above; settings: Five cell lines viability, CellTiter-Glo ATP luminescence, 48-72 h; max response: active compounds read low
Method in brief: as §1

[5] = tested on: NIH3T3; test: as above; settings: Five cell lines viability, CellTiter-Glo ATP luminescence, 48-72 h; max response: active compounds read low
Method in brief: as §1

[6] = tested on: HACAT; test: qHTS assay to identify novel small-molecules to repurpose for Merkel cell carcinoma treatment (AID 1296009); settings: MCC and control cell lines, CellTiter-Glo viability, 72 h; at 44.8 µM (top of the series) unless noted; also: potency is read from the fitted curve at half-maximal effect
Method in brief: (§2)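 Luminescence from CellTiter-Glo, read 10 min after addition at room temperature, reported viability following a 72 hr, 37 degree celsius treatment with NPC or MIPE compounds in titration; values normalized to plate controls.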

[7] = tested on: MCC-13; test: as above; settings: MCC and control cell lines, CellTiter-Glo viability, 72 h; series mostly up to 46 µM
Method in brief: as §2

[8] = tested on: HEK293T; test: as above; settings: MCC and control cell lines, CellTiter-Glo viability, 72 h; at 44.8 µM (top of the series) unless noted
Method in brief: as §2

[9] = tested on: TAB165; test: qHTS profiling for inhibitors of Plasmodium falciparum proliferation (AID 504749);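 also: 0% = DMSO vehicle and full inhibition = artemisinin control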; settings: P. falciparum in erythrocytes, SYBR Green DNA, 72 h; series mostly up to 28.7 µM
Method in brief: (§3)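 Fluorescence of SYBR Green-bound parasite DNA, read at 485/535 nm, served as the growth measure. Infected erythrocytes were cultured with compound 72 h; artemisinin (0.29 uM) and DMSO wells defined the normalization range.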

[10] = tested on: W2; test: as above; settings: P. falciparum in erythrocytes, SYBR Green DNA, 72 h; series mostly up to 28.7 µM
Method in brief: as §3
Also: nearly all actives have a fitted effect of over 60% in size.

O=C(c1ccc(C(=O)N2CCC(N3CCCC3)CC2)c(Nc2ccccc2)c1)N1CCC(N2CCCC2)CC1
inactive: max response [1] -2.66% and 0.948% | max response [2] -1.83% and -8.97% | outcome [3] | max response [4] -1.29% and -4.53% | max response [5] -1.45% | outcome [5] | outcome [6] | Potency [7]

O=C(CC12CC3CC(CC(C3)C1)C2)Nc1cccc2nc(NCCNCCO)ccc12
inactive: max response [1] -13.8% and 3.99% | max response [2] -37.5% | outcome [3] | max response [4] -12.7% | outcome [5] | outcome [6] | Potency [7]

CN1CCC(COc2cnc(-c3cccc(Cn4nc(-c5cccc(C#N)c5)ccc4=O)c3)nc2)CC1
inactive: outcome [1] | outcome [2] | outcome [3] | max response [4] -7.63% | max response [5] -5.81% | outcome [6] | outcome [8] | Potency [7]
active: Potency [5] 16.4 µM

CCCCCCCCCCCCCCCC(=O)O[C@H]1[C@@H](O)[C@@H](O)[C@@H]([C@H](NC(=O)[C@@H]2C[C@@H](CCC)CN2C)[C@H](C)Cl)O[C@@H]1SC
inactive: outcome [1] | max response [2] -29.9% | outcome [3] | outcome [4] | outcome [5] | outcome [6] | Potency [7]

CCOC(=O)[C@@H](N)CCC(=O)N[C@@H](CSCc1ccccc1)C(=O)N[C@@H](C(=O)OCC)c1ccccc1
inactive: outcome [1] | max response [2] -7.26% | outcome [3] | max response [4] -0.167% | max response [5] 1.31% | outcome [6] | Potency [7]

CC1C(=O)OC2C(O)C34C5CC(C(C)(C)C)C36C(OC(=O)C6O)OC4(C(=O)O5)C12O (configuration not stated)
inactive: outcome [1] | max response [2] -2.56% | outcome [3] | outcome [4] | max response [5] -22.7% | outcome [6] | Potency [7]

CN1[C@H]2CC[C@H]1CC(OC(=O)c1c[nH]c3ccccc13)C2 (some centres not stated)
inactive: max response [1] -1.18% | max response [2] -1.65% | outcome [3] | max response [4] 6.19% | outcome [5] | outcome [6] | Potency [7]

Nc1ncnc2c1ncn2[C@@H]1O[C@H](CO)[C@@H](O)[C@@H]1O
inactive: outcome [1] | max response [2] -0.764% | outcome [3] | outcome [4] | max response [5] 3.26% | outcome [6] | Potency [7]

CCC[C@@H](NC(=O)[C@@H]1[C@H]2CCC[C@@H]2CN1C(=O)[C@@H](NC(=O)[C@@H](NC(=O)c1cnccn1)C1CCCCC1)C(C)(C)C)C(=O)C(=O)NC1CC1
inactive: outcome [1] | max response [2] -0.244% | outcome [3] | outcome [4] | outcome [5] | outcome [6] | Potency [7]

NCC1CCC(C(=O)O)CC1 (configuration not stated)
inactive: max response [1] -3.04% | max response [2] 2.93% | outcome [3] | max response [4] 7.37% and 2.9% | max response [5] -3.72% | outcome [6] | Potency [7]

C=CC[N+]1([C@H]2C[C@H]3[C@@H]4CC[C@H]5C[C@H](O)[C@@H](N6CCOCC6)C[C@]5(C)[C@@H]4CC[C@]3(C)[C@H]2OC(C)=O)CCCC1
inactive: outcome [1] | max response [2] -1.88% | outcome [3] | max response [4] 8.47% | max response [5] 4.84% | outcome [6] | Potency [7]

CC(=O)N1CCN(c2ccc(OCc3nn(C)c(C)c3-c3cccc4c(CCCOc5cc(C)c(Cl)c(C)c5)c(C(=O)O)n(Cc5cccnc5)c34)cc2)CC1
inactive: max response [1] 4.49% | outcome [2] inactive; activator | outcome [3] | max response [4] 1.85% | outcome [5] | outcome [6] | outcome [8] inactive; activator | Potency [7]

CCC(=O)NCC[C@@H]1CCc2ccc3c(c21)CCO3
inactive: max response [1] -4.42% | max response [2] -0.876% | outcome [3] | max response [4] -2.73% | outcome [5] | outcome [6] | Potency [7]

CSc1cccc(Nc2ncc3cc(-c4c(Cl)cccc4Cl)c(=O)n(C)c3n2)c1
active: Potency [1] 0.235 µM | Potency [2] 13.2 µM | Potency [5] 0.332 µM
inactive: max response [3] -17.3% | max response [4] 7.1% | Potency [7]

COc1cc(C=CC(=O)O)ccc1O
inactive: max response [1] 1.23% | max response [2] -0.866% | max response [3] -11.1% | max response [4] 4.21% | outcome [5] | Potency [7]

CCc1cccc(CC)c1NC(=O)N1Cc2[nH]nc(NC(=O)c3ccc(N4CCN(C)CC4)cc3)c2C1
active: Potency [1] 16.6 µM and 10.3 µM | Potency [2] 8.2 µM | Potency [3] 26.4 µM and 18.4 µM | Potency [4] 7.43 µM and 4.61 µM | Potency [5] 13.2 µM
inactive: Potency [7]

CNC(=O)[C@H](CC1=CN=C2C=CCC=C12)NC(=O)[C@@H](CC(=O)NO)CC(C)C
inactive: max response [1] -4.69% | max response [2] 4.44% | max response [3] -12.2% | max response [4] 8.99% | max response [5] -0.494% | Potency [7]

CCOc1ccccc1N=Nc1c(C)[nH]n(-c2nc(-c3ccccc3)cs2)c1=O
inactive: max response [1] -16.1% | max response [2] -20.4% | max response [3] -4.82% | max response [4] -0.405% | max response [5] -3.32% | Potency [7]

O=C(O)C1=CO[C@@H](O[C@@H]2O[C@H](CO)[C@H](O)[C@H](O)[C@H]2O)[C@@H]2C(CO)=CC[C@H]12
inactive: max response [1] 1.58% | outcome [2] | max response [3] -0.469% | max response [4] 7.89% | max response [5] -17.7% | outcome [8] | Potency [7]

CC(C)C[C@@H](N)[C@H](O)C(=O)N[C@H](C(=O)N[C@H](C(=O)N[C@@H](CC(=O)O)C(=O)O)C(C)C)C(C)C
inactive: max response [1] 3.99% | max response [2] 3.01% | max response [3] 1.98% | max response [4] 4.23% | max response [5] 1.99% | Potency [7]

Cc1nc(NC(=O)N2CCC[C@@H]2C(N)=O)sc1-c1csc(C(C)(C)C)n1
active: Potency [1] 1.32 µM | Potency [2] 2.35 µM | Potency [3] 1.87 µM | Potency [4] 13.2 µM | Potency [5] 4.69 µM
inactive: Potency [7]

CCCCCOC(=O)Nc1nc(=O)n([C@@H]2O[C@H](C)[C@@H](O)C2O)cc1F (some centres not stated)
inactive: max response [1] 0.279% | max response [2] -5.3% | max response [3] -7.75% | max response [4] -1.34% | max response [5] 2.26% | Potency [7]

CC(C)[C@H](O)C(=O)N[C@@H](C)C(=O)N[C@@H]1C(=O)N(C)CCc2ccccc21
inactive: max response [1] -12.5% | max response [2] -11.6% | max response [3] 1.12% | max response [4] -11.2% | max response [5] -3.15% | Potency [7]

COC(=O)[C@H](c1ccccc1Cl)N1CCc2sccc2C1
inactive: max response [1] -2.92% | max response [2] 3.92% | max response [3] -12% | outcome [4] | max response [5] -0.568% | Potency [7]

COc1cc(F)c(C(C)C)cc1-c1ccc(C(F)(F)F)cc1CN1C(=O)O[C@H](c2cc(C(F)(F)F)cc(C(F)(F)F)c2)[C@@H]1C
inactive: outcome [1] | max response [2] 0.948% | max response [3] 0.17% | max response [4] -11.6% | max response [5] 0.998% | Potency [7]

O[C@@H](COc1cccc2ncccc12)CN1CCN(C2c3ccccc3[C@@H]3[C@H](c4ccccc42)C3(F)F)CC1 (some centres not stated)
active: Potency [2] 10.6 µM and 18.4 µM
inactive: outcome [1] | max response [3] -3.25% | max response [4] 2.31% | outcome [5] | Potency [7]

OC1CCC(Nc2ncc3nc(Nc4c(F)cc(F)cc4F)n([C@@H]4CCOC4)c3n2)CC1 (some centres not stated)
inactive: outcome [1] | max response [2] -2.09% | max response [3] -6.12% | max response [4] 8.34% | outcome [5] | Potency [7]

CCOC(=O)N1c2ccc(C(F)(F)F)cc2[C@@H](N(Cc2cc(C(F)(F)F)cc(C(F)(F)F)c2)C(=O)OC)C[C@H]1CC
inactive: max response [2] -0.609% | max response [3] 3.49% | max response [4] 1.68% | outcome [5] | Potency [7]
active: Potency [1] 14.8 µM

O=C(O)c1nc(=O)[nH]c(=O)[nH]1
inactive: Potency [9] | Potency [10] | max response [1] 1.07% | max response [2] -17.5% | max response [3] 1.83% | max response [4] 13.7% and 2.52% | max response [5] 0.163% | Potency [7]

N#CC1(c2cccc(C(=O)Nc3cc(Oc4ccc5nc(NC(=O)C6CC6)sc5n4)ccc3F)c2Cl)CC1
active: Potency [1] 5.17 µM | Potency [2] 13.2 µM and 6.51 µM | Potency [3] 26.4 µM and 20.6 µM | Potency [5] 3.32 µM and 3.26 µM | Potency [7] 16.6 µM
inactive: max response [4] -20.5% and -13.3%

FC(F)(F)c1ccc(C=Cc2nc(COc3ccc(CCCCn4ccnn4)cc3)co2)cc1
active: Potency [1] 0.0132 µM | Potency [3] 7.43 µM | Potency [7] 10.5 µM
inactive: max response [2] -116% | max response [4] -26.9% | max response [5] -14.8%

Cc1ccc(S(=O)(=O)Nc2nc3ccccc3nc2Nc2ccc3nsnc3c2)cc1
active: Potency [3] 14.4 µM
inactive: max response [1] -6.76% | max response [2] 4.32% | outcome [4] | max response [5] -28.1% | Potency [7]
